A selection: hits, their analogues and other compounds. The true share with any hit is near 7.3%.
SNCA expr inh: Primary qHTS assay for inhibitors of alpha-synuclein gene (SNCA) expression; Potency, µM (highest dose often 57.2 µM), for inactives: at the highest dose activity change, negative = inhibition, hits mostly inhibitors; actives 0.17% (n = 140,000); HEK-293 SNCA-luciferase knock-in, luminescence, 24 h;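 further: potency means the concentration at half of the fitted maximal effect; plate controls were DMSO cells for no effect and cell-free wells for full effect; nearly all actives have a fitted effect of over 45% in size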
IP6K1 inhibitor: Primary qHTS assay for small molecule inhibitors of Inositol hexaphosphate kinase 1 (IP6K1); Inositol hexakisphosphate kinase 1 (Homo sapiens), Q92551; IP6K1 kinase, ADP-Glo luminescence, 2 h; hits give low values; activity change, % (series mostly up to about 58 µM); actives 0.81% (n = 140,000); AID 1645851, 2021; in the data active means activity change below about -25%
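ADP-Glo luminescence measures ADP made by human IP6K1 during a 2 h RT reaction with ATP/IP6 (mix at 1.3 mM/130 uM); top library doses 57.5 and 19.1 uM final.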
Luciferase inh: Firefly luciferase inhibition profiling of diverse chemical library using quantitative high-throughput screening. Luciferin 4-monooxygenase (Photinus pyralis), P08659. purified P. pyralis luciferase, luminescence, biochemical. actives 2.5% (n = 76,000). Potency, µM (doses to about 115 µM), actives largely listed as inhibitors; further: potency means the concentration at half of the fitted maximal effect; nearly all actives have a fitted effect of over 65% in size
Target sequence (P08659 whole entry, looked up): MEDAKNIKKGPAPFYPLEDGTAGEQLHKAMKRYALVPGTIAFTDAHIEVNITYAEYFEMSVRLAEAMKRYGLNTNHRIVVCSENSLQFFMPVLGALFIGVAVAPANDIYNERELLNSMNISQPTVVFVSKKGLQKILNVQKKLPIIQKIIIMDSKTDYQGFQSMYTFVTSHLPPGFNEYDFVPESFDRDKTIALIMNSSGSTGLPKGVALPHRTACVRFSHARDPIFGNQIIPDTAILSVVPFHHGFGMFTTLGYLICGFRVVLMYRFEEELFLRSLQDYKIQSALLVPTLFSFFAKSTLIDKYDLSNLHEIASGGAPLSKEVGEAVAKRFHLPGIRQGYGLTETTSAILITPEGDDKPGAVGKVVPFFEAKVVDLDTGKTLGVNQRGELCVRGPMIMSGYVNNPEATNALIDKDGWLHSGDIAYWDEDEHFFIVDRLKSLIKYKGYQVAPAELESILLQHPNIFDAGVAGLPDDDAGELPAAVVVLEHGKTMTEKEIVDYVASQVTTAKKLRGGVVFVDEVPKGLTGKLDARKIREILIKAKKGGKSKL
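Biochemical qHTS: compound (6-point titration) added to 10uM D-luciferin plus 10uM ATP in Tris acetate pH 7.5 buffer with Mg, Tween-20 and BSA, then purified enzyme at 10nM; light output imaged.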
3T3 cytotox: Cytotoxic Profiling in NIH 3T3 Cell Line of Diverse Libraries Using Quantitative High-Throughput Screening | actives 4.3% (n = 94,000) | Potency, µM (doses to about 96.7 µM), for the others: at the highest dose activity change, negative = cytotoxicity, most hits filed as inhibitors | NIH 3T3 viability, CellTiter-Glo ATP luminescence, 48-72 h | AID 1345082, 2018; further: potency means the concentration at half of the fitted maximal effect; nearly all actives have a fitted effect of over 55% in size
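ATP-dependent luminescence (CellTiter-Glo) served as the viability signal for NIH 3T3 cells treated with compound for 48 or 72 hr at 37 °C.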
HEK293 tox: Cytotoxic Profiling in HEK 293 Cell Line of Diverse Libraries Using Quantitative High-Throughput Screening | HEK 293 viability, ATP luminescence (CellTiter-Glo), 48-72 h | Potency, µM (series often up to 115 µM), for inactives: at the top dose activity change, negative = cytotoxicity, hits mostly inhibitors | actives 6.6% (n = 94,000) | AID 1345083, 2018; further: potency means the concentration at half of the fitted maximal effect; nearly all actives have a fitted effect of over 60% in size
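HEK 293 seeded at 250 cells/well receive compound via pintool. After 48 or 72 hr at 37 degree Celsius, 5% CO2 and 95% humidity, CellTiter-Glo is dispensed and luminescence read following 10 min at room temperature.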
HEK293 viab: GF-AFC viability counterscreen for inhibitors of alpha-synuclein gene (SNCA) expression | AID 1671193, 2021 | actives 0.12% (n = 150,000) | Potency, µM (doses to about 57.1 µM), for the others: top-dose activity change, negative = cytotoxicity, hits mostly cytotoxic | HEK-293-SNCA-luc viability, GF-AFC fluorescence, 24 h;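 further: potency means the concentration at half of the fitted maximal effect; 0% = DMSO-treated cells and -100% = medium-only wells without cells; nearly all actives have a fitted effect of over 30% in size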
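Cytotoxicity counterscreen: after 24 h compound treatment of genome-edited SNCA-luciferase HEK-293 cells, live-cell protease substrate GF-AFC read by fluorescence after 30 min; activity scaled between DMSO (0%) and medium-only (-100%), curves Hill-fitted.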
* marks the source's active call; other numbers are inactive results; i = inactive; u = inconclusive; x = not tested or not shown; ! = not active in a repeat; [ ] = another dose, or the depositor's remark. Unless noted, the call rests on the fitted dose curve; in most records, active means well fitted curve in the direction sought with a large enough effect; inconclusive means small, poorly fitted or top-dose-only effect, or another doubt; inactive means no such curve, though single readings can be large; an effect the other way counts as inactive or inconclusive. Unless noted, on the % scale 0 is the no-effect control and ±100 the full control effect.

SMILES	SNCA expr inh	IP6K1 inhibitor	Luciferase inh	3T3 cytotox	HEK293 tox	HEK293 viab
Cc1ccccc1CN1CCC2(CC1)COCCN2C(=O)OCc1ccccc1	-15.3%[87.6 µM]	-0.7	i	u	100µM*	1.1%[87.6 µM]
O=C1CCCCC(C(=O)NCc2ccc3c(c2)OCO3)N1 (configuration not stated)	u	15.2	i	i	7.9%	6.5%
COc1cccc(-c2ccc(CN3CCCC(NC(=O)C(C)(C)C)C3)cc2)c1 (configuration not stated)	u	2.2	x	u	50.1µM*	-2.3%
O=C(Cc1ccc(Cl)cc1)N1CCC2(CC1)NC(=O)N(c1ccc(F)cc1)N2	-1.0%	-9.5	i	u	u	-8.4%
CCn1c2ccccc2c2cc(C(=O)N3C[C@@H](Oc4ccccc4)C[C@@H]3C(=O)NC)ccc21	69.1%	18.4	u	u	35.5µM*	-23.8%
O=C(NC1CCCCC1)[C@H]1O[C@H](CCN2CCN(c3ccccn3)CC2)CC[C@@H]1O	-3.1%[87.6 µM]	-13.8	i	0.6%[138 µM]	-1.2%[172 µM]	-9.1%[87.6 µM]
COc1ccccc1C(=O)N1CCC(N2C(=O)c3c(c(C)nn3-c3ccccc3)C2C)C1 (configuration not stated)	x	2.1	x	u	44.7µM*	x
Cc1nn2c(c1-c1ccccc1N1CCCC1)N(C(=O)c1ccc(F)cc1)CCC2	u	5.4	i	u	70.8µM*	-13.9%[87.6 µM]
CN(Cc1cn(C)c2ccccc12)C1CCc2nn(CC3CC3)c(=O)n2CC1 (configuration not stated)	u	-7.9	i	35.5µM*	31.6µM*	u
Cc1cnc(-c2ccccc2)n1CCC1CCN(C(=O)C2(c3ccccc3)CC2)CC1	-6.7%	22.1	x	u	35.5µM*	-9.1%
Cc1ccc(C)c(Cn2ccn3nc4c(c3c2=O)CCCC4)c1	28.2%	23.4	i	u	39.8µM*	-1.4%
CC(C)=CCC1(CO)CCCN(c2ccnc(N)n2)C1 (configuration not stated)	-8.6%	0.0	i	-5.6%	u	0.4%
O=C(Nc1ccc([C@@H](O)[C@H]2COCC(=O)N2Cc2ccccc2F)cc1)c1cccs1	2.1%	-8.0	i	-8.0%	-23.8%	3.5%
COC(=O)[C@@H]1Cc2ncn(Cc3ccc(Cl)cc3)c2CN1Cc1cccc(C#N)c1	u	5.5	i	u	63.1µM*	u
CC(C)=CCN1CCCC2(Cc3ccccc3CNC2=O)C1 (configuration not stated)	13.2%[87.6 µM]	-4.8	x	-10.5%[138 µM]	-13.2%[172 µM]	0.3%[87.6 µM]
Cc1ccc(-c2cccc(CN3CCCC(c4nc5ccc(F)cc5c(=O)[nH]4)C3)c2)c(C)c1 (configuration not stated)	-15.7%	25.7	i	39.8µM*	31.6µM*!	-1.3%
Cc1nnc(-c2cc(-c3ccsc3)ccn2)n1Cc1ccccc1	u	-9.4	u	u	u	-3.1%[87.6 µM]
Cc1ccc(C)c(S(=O)(=O)N2CCCC(Cn3c(C4CC4)nc4cccnc43)C2)c1 (configuration not stated)	-13.9%	12.0	i	u	39.8µM*	-14.2%
O=C(NCC(F)(F)F)C1CCCN(Cc2cccc(-c3cccs3)c2)C1 (configuration not stated)	x	9.3	x	u	u	x
c1ccc(-c2cc(CC3(NCc4ccncc4)COC3)no2)cc1	-13.9%[87.6 µM]	13.8	i	-13.0%[174 µM]	u	-3.1%[87.6 µM]
CC1CCC2(CC1)OCC(C(=O)NCc1ccccc1)N2C(=O)c1ccc(Cl)c(Cl)c1 (configuration not stated)	u	9.6	i	20µM*	u	-22.8%
Cn1ncc2c(C(=O)NCC(=O)OC(C)(C)C)cc(-c3ccccc3C(F)(F)F)nc21	x	7.7	x	u	44.7µM*	x
COc1cccc(-c2ccc(CN3CCCC(NC(=O)Cc4ccccn4)C3)cc2)c1 (configuration not stated)	17.7%	-7.2	x	u	39.8µM*	-16.5%
Cc1cc2c(N3CCC(NCc4noc(C5CCC5)n4)CC3)ncnc2s1	u	7.1	i	u	u	-16.9%
CCc1nc2c(c(-c3ccc(Cl)cc3)n1)CCN(Cc1ccccc1)CC2	21.6%	1.2	i	-29.1%	u	-4.9%
SMILES	SNCA expr inh	IP6K1 inhibitor	Luciferase inh	3T3 cytotox	HEK293 tox	HEK293 viab
CCN(Cc1c(O)cccc1OC)CC1CCN(CCc2ccccc2C)CC1	-2.3%	4.7	i	u	u	-6.8%
O=C(c1cccs1)N1CCCC(n2cc(-c3nc(-c4ccccc4)no3)nn2)C1 (configuration not stated)	49.2%	0.0	35.5µM*	u	u	-20.2%
COc1cccc(CN2CCCC(O)(CN3CCSCC3)C2=O)c1 (configuration not stated)	7.2%	5.2	i	-4.9%	-7.1%	2.4%
CC(C)c1nc2c(c(-c3ccc(O)cc3)n1)CN(Cc1cccc(F)c1)CC2	-8.3%	0.6	i	u	u	1.5%
CCOC(=O)C(C)N1CCOc2c(O)cc(-c3cccc(Cl)c3)cc2C1 (configuration not stated)	11.1%	39.3	i	u	44.7µM*	1.9%
O=C(NC1CCN(c2nccc(Nc3ccccc3Cl)n2)CC1)c1ccc(C(F)(F)F)cc1	-11.4%	-5.7	x	31.6µM*	39.8µM*	6.0%
Cc1cccc(CN2CCNc3cnc(-c4ccccc4)cc3C2)c1	-22.2%[87.6 µM]	-18.7	i	u	u	-7.9%[87.6 µM]
Cc1ccc2nc(C3CCN(Cc4ccc(-c5cccs5)cc4)CC3)[nH]c(=O)c2c1	u	-0.9	i	u	35.5µM*!	-22.0%
Fc1ccccc1-c1noc(N2CCOCC2)n1	29.3%	-0.8	31.6µM*	-18.5%	u	-4.5%
O=C1CCN(Cc2cccnc2)CCCC(C(=O)NCCC2=CCCCC2)CCN1 (configuration not stated)	9.5%	-0.8	i	-3.7%	-8.1%	-5.0%
O=C(Cc1ccccn1)NC1CCCN(Cc2ccc(-c3cncnc3)cc2)C1 (configuration not stated)	-10.9%	1.2	x	-12.1%	-29.7%	-3.5%[12.5 µM]

Assay outcomes as filed in PubChem BioAssay.
